GDH-TPI counter-1 – inhibits GDH-TPI coupling enzymes, artifact for Mtb FBA screen; AID 588335; GDH-TPI coupled enzyme counterscreen, NADH absorbance; 360,000 compounds, 1.2% hits; inhibition, % at 4.8 µM; in the data active = inhibition above about 30%;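 note: 0% = DMSO wells and 100% = wells lacking the enzyme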
Mtb bLac sens – beta-lactam sensitization of Mtb H37Rv. M. tuberculosis H37Rv growth with meropenem, percent inhibition. inhibition, % at 25 µM. 330,000 compounds, 0.27% hits; call rule not given here;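 note: growth measured after seven days incubation then overnight dye step; 0% = bacteria only wells and 100% = bacteria with antibiotic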
Rv3671c protease – Rv3671c (M. tuberculosis) protease inhibition. P9WHR9. inhibition, % at 5.96 µM. 320,000 compounds, 0.048% hits. AID 2606; in the data active = inhibition above about 38%;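 note: extracellular domain of Rv3671c used as enzyme; 0% = enzyme with DMSO and 100% = no enzyme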
Mtb UGM inh – blocks M. tuberculosis UGM enzyme; purified UGM, fluorescence polarization probe displacement; inhibition, % at 10 µM; 320,000 compounds, 0.06% hits; AID 504406; in the data active = inhibition above about 10%, passing the limit was not always enough; inconclusive = no clear call, values can overlap the other calls
FBA Mtb inh – inhibits M. tuberculosis FBA enzyme; purified M. tuberculosis FBA, fluorescence read-out; 360,000 compounds, 2.3% hits; inhibition, % at 1 µM; AID 588726; P9WQA3;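 note: 0% = vehicle and 100% = reference inhibitor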
Target sequence (P9WQA3 whole entry, looked up): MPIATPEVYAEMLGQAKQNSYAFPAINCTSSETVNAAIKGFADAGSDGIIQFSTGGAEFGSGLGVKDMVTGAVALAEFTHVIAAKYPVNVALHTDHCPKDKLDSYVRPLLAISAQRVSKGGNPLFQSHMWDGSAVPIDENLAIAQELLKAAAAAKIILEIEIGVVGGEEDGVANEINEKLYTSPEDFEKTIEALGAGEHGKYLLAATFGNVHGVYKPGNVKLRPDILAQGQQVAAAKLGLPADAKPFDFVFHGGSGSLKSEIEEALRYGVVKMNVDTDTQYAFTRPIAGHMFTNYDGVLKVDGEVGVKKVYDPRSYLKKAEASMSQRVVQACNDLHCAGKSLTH
FadD28 FP inh – M. tuberculosis FadD28 bisubstrate binding inhibition; AID 588549; FadD28 bisubstrate probe binding, fluorescence polarization; inhibition, % at 12.5 µM; 360,000 compounds, 0.22% hits; in the data active = inhibition above about 8.5%, passing the limit was not always enough; inconclusive = no clear call, values can overlap the other calls
Mtb FBA inh conf – Mtb FBA inhibition, confirmed; inhibition, % at 1 µM; shares compounds with FBA Mtb inh; 5,600 compounds, 78% hits; purified M. tuberculosis FBA, fluorescence read-out;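 note: 0% = vehicle wells and 100% = reference inhibitor wells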
GDH-TPI counter-2 – GDH-TPI inhibition counter-screen for FBA inhibitors. shares compounds with FBA Mtb inh. GDH-TPI coupled enzyme counterscreen, fluorescence. inhibition, % at 1 µM. 5,600 compounds, 81% hits; in the data active = inhibition above about 10%
Numbers without * were called inactive; ? = inconclusive; nt = no result shown; + = active, no number. Hits are enriched below; roughly 3.7% of the tested compounds scored in any of these assays. Cut-off read from the data, not from the text of the source, unless noted: active = inhibition above about 27%; inactive = the rest.

SMILES | GDH-TPI counter-1 | Mtb bLac sens | Rv3671c protease | Mtb UGM inh | FBA Mtb inh | FadD28 FP inh | Mtb FBA inh conf | GDH-TPI counter-2
Cc1cccc2c(C(=O)O)c3cccc(C)c3nc12 | 25 | -2 | 0 | -2 | 95* | -3 | 52* | 55*
CCOC(=O)N1CCN(c2ncnc3c2[nH]c2ccc(F)cc23)CC1 | 6 | 5 | -4 | 0 | 10 | 0 | nt | nt
CCOC(=O)N1CCC(NC(=O)CSCc2nc(-c3sccc3C)oc2C)CC1 | 16 | 2 | 2 | 2 | 40* | -1 | 1 | -1
COc1cc(NS(=O)(=O)c2ccc(N/C=C\C(=O)c3ccc(C)cc3)cc2)nc(OC)n1 | 26 | 61 | 4 | 6 | 30* | 0 | 36* | 22*
c1cnc2cc(-c3ccsc3)ncc2c1 | 15 | -4 | 0 | 0 | 29* | -2 | 8 | 5
Fc1ccccc1-c1nc2ccccc2[nH]1 | -3 | 1 | -5 | 3 | 24 | -2 | nt | nt
CCCCN1CCCCC1(C)C(=O)NCc1cccs1 (stereo not drawn) | 6 | nt | nt | nt | 6 | 1 | nt | nt
CCc1nnc(NC(=O)CSc2nc(C)c3c(c2C#N)CCCC3)s1 | 8 | -4 | 0 | -1 | 56* | -3 | 4 | 1
C=CCNc1nc(NCC)nc(N2CCOCC2)n1 | -2 | -15 | -12 | 2 | -2 | -4 | nt | nt
COC(=O)c1cc2ccc(OC)cc2c2cc(OC)c(OC)cc12 | 25 | 11 | -6 | 0 | 62* | 1 | -5 | -6
COc1cc2oc3ccc(C#Cc4ccc(N)cc4)cc3c(=O)c2cc1OC | 24 | 1 | 0 | 0 | 8 | 0 | nt | nt
COc1cc(/C=C2\SC(=O)N(Cc3ccc(F)cc3)C2=O)cc([N+](=O)[O-])c1O | 8 | nt | nt | nt | 8 | 6 | nt | nt
C=CCN(CC=C)c1ncnc2[nH]ncc12 | 10 | nt | nt | nt | 2 | 1 | nt | nt
Cc1ccccc1C1NC(=O)c2ccccc2O1 (stereo not drawn) | 14 | -5 | -1 | 0 | 5 | -2 | nt | nt
Cc1ccc2[nH]c(-c3cccc(N)c3)cc2c1 | 9 | 11 | 12 | -2 | 43* | -6 | 152* | 128*
Nc1c(C(O)(C(F)(F)F)C(F)(F)F)ccc2ccccc12 | 4 | nt | nt | nt | 28* | 0 | 24 | 11*
COc1cc2c(cc1OC)-c1nnc(-c3ccco3)n1C1(CCCC1)C2 | -5 | 0 | -3 | -3 | 47* | -3 | 108* | 84*
CS(=O)(=O)c1ccc(-c2sc3cc4c(cc3c2C(=O)NN2CCOCC2)OCO4)cc1 | 37* | 5 | 1 | 0 | 48* | -1 | 104* | 85*
COCCCn1c(=O)/c(=C\c2ccccc2OC(F)F)s/c1=C(/C#N)C(=O)NC(C)C | 3 | 3 | -8 | 6 | -2 | -2 | nt | nt
CC1CCCN(S(=O)(=O)c2ccc3c(c2)c(=O)nc2ccccn23)C1 (stereo not drawn) | 12 | -4 | -2 | -5 | 66* | -2 | 89* | 65*
O=C(CN1CCN(Cc2cccc(C(F)(F)F)c2)CC1)NCC(=O)Nc1ccc(F)c(F)c1F | -1 | nt | nt | nt | 0 | 0 | nt | nt
C[C@H](O)[C@@H]1C(=O)N2CCc3ccc(N4CCN(C)CC4)cc3[C@@H]2C[C@@H]1N(C)C(=O)c1cccnc1 | 11 | nt | nt | nt | -1 | 1 | nt | nt
CCCCn1c(NC(=O)c2ccc(Br)o2)c(S(=O)(=O)c2ccccc2)c2nc3ccccc3nc21 | 21 | -7 | -26 | 1 | 59* | 2 | 6 | -4
Cc1c(OCC(=O)NC(Cc2ccc(Cl)cc2)C(=O)O)ccc2c(-c3ccccc3)cc(=O)oc12 (stereo not drawn) | 18 | -4 | -17 | 1 | 4 | -3 | nt | nt
Cc1cc(OCC(=O)N2CCC[C@@H]2C(=O)O)c2c(C)c(C)c(=O)oc2c1 | 8 | 0 | -3 | -3 | 84* | -1 | 123* | 98*
SMILES | GDH-TPI counter-1 | Mtb bLac sens | Rv3671c protease | Mtb UGM inh | FBA Mtb inh | FadD28 FP inh | Mtb FBA inh conf | GDH-TPI counter-2
Cc1cccc(N2C(=O)NC(=O)/C(=C/c3ccc(N4CCOCC4)cc3)C2=O)c1 | 21 | -11 | -9 | 1 | 0 | -1 | nt | nt
CCOc1ccc(-c2cc(C(=O)Nc3cccc(C(F)(F)F)c3)[nH]n2)c(C)c1 | -3 | nt | nt | nt | -3 | -3 | nt | nt
Cc1cc(NC(=O)CCCS(=O)(=O)c2nc(-c3cccs3)cc(C(F)(F)F)n2)no1 | 39* | 90 | -6 | -1 | 52* | -3 | 68* | 52*
COc1cccc(-c2nn(-c3ccc(F)cc3)cc2C(=O)NCC2CCCO2)c1 (stereo not drawn) | -9 | -6 | 10 | nt | 47* | -2 | + | +
CN1CCN(C(=O)/C=C/c2ccc3c(c2)OCO3)CC1 | 9 | -1 | -8 | -3 | 5 | -4 | nt | nt
COc1ccc2cc(C(=O)C3CCCN(C(=O)c4snnc4C)C3)ccc2c1 (stereo not drawn) | 5 | -1 | 9 | -4 | 108* | -5 | 136* | 117*
Cc1cc(C)nc(SCC(=O)NNS(=O)(=O)c2ccc(C#N)cc2)n1 | -4 | nt | nt | nt | -1 | -1 | nt | nt
Cc1ccc(S(=O)(=O)N(C)C[C@@H]2Oc3ncc(C#CCC(C)C)cc3C(=O)N([C@H](C)CO)C[C@H]2C)cc1 | -2 | nt | nt | nt | 0 | -1 | nt | nt
COc1cc(C(=O)Nc2ccc(-c3nnc(-c4ccco4)o3)cc2)cc(OC)c1OC | 25 | -2 | -7 | 3 | -4 | -5 | nt | nt
COc1cccc(NC(=O)CSc2nc3c(sc4ccccc43)c(=O)n2CCN(C)C)c1 | 8 | -2 | -22 | 0 | 47* | -6 | 4 | 0
O=C(N=Nc1c(O)[nH]c2ccc(F)cc12)C1COc2ccccc2O1 (stereo not drawn) | 14 | -7 | 5 | -1 | 38* | -2 | 131* | 104*
Cc1cc(C)c(-c2cc(C(F)(F)F)no2)c(=O)[nH]1 | 22 | -9 | 8 | 2 | 30* | 1 | + | 147*
Clc1cccc(-c2cccc3nccn23)c1Cl | 4 | nt | nt | nt | 7 | -5 | nt | nt
Cc1c(OCC(=O)N2CCC(C(N)=O)CC2)ccc2c1oc(=O)c1ccccc12 | 15 | -2 | 1 | -1 | 28* | -3 | 130* | 101*
Cc1ccc(-c2nc3cccnc3s2)cc1NS(=O)(=O)c1cccs1 | 8 | -2 | -8 | -2 | 25 | -4 | nt | nt
Cc1cn2nc(N)c3ccccc3c2n1 | 1 | -7 | 4 | 1 | 42* | 1 | + | +
Cc1cccc(CNC(=O)c2ccc3c(c2)N(C)CCS3)c1 | 7 | -11 | 0 | -1 | 56* | -1 | 34* | 38*

Bioassay records (PubChem BioAssay)
